Test results from PubChem BioAssay (Tox21).
Results filed as inconclusive are left out. Activity calls are given as the source filed them. Unless noted, calls come from the whole dose curve; as a rule, active = well fitted curve in the direction sought with a large enough effect in the repeat runs; inconclusive = weak or mixed curves; inactive = no such curve, though single readings can be large; an effect the other way counts as inactive or inconclusive.

How the values were obtained:
[1] = qHTS assay to test for compound auto fluorescence at 535 nm (green) in HEK293 cells (AID 720680)
[2] = qHTS assay to test for compound auto fluorescence at 460 nm (blue) in HEK293 cell free culture (AID 720681)
Summary of the method: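 Blue fluorescence (Ex 405/Em 460 nm, triamterene-equivalent) was read immediately after pin transfer of compound or DMSO into medium (DMEM, 10% FBS) without cells.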

[3] = qHTS assay to test for compound auto fluorescence at 535 nm (green) in HEK293 cell free culture (AID 720682)
Summary of the method: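 Each library compound, or DMSO control, is added by pintool to medium alone, comprising DMEM and 10% FBS. Emission at 535 nm following 485 nm excitation is quantified against fluorescein.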

[4] = qHTS assay to test for compound auto fluorescence at 590 nm (red) in HEK293 cell free culture (AID 720683)
Summary of the method: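 Red-channel autofluorescence of compounds in culture medium (DMEM, 10% FBS), no cells, measured at 540/590 nm. Rose Bengal sodium is the reference fluorophore for equivalence.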

[5] = qHTS assay to test for compound auto fluorescence at 590 nm (red) in HepG2 cell free culture (AID 720684)
Summary of the method: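 No cells present: MEM + 10% FBS only. Compound pinned in, red label read (540/590 nm). Activity = fluorescence equivalent to Rose Bengal sodium.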

[6] = qHTS assay to test for compound auto fluorescence at 460 nm (blue) in HepG2 cell free culture (AID 720685)
Summary of the method: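 Cell-free plates of MEM plus 10% FBS received 23 nL compound or DMSO vehicle; blue-channel (405/460 nm) intensity scored against triamterene as reference fluorophore.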

[7] = qHTS assay to test for compound auto fluorescence at 535 nm (green) in HepG2 cell free culture (AID 720686)
[8] = qHTS assay to test for compound auto fluorescence at 460 nm (blue) in HepG2 cells (AID 720687)
Summary of the method: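 Blue-channel autofluorescence (Ex/Em 405/460 nm, triamterene-equivalent) was measured after 1 hr compound exposure at 37 C, 5% CO2. Cells were HepG2, plated overnight at 37 C in MEM plus 10% FBS.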

[9] = qHTS assay to identify small molecule antagonists of the glucocorticoid receptor (GR) signaling pathway - cell viability counter screen (AID 720693); note: nearly all actives have a fitted effect of over 55% in size
[10] = qHTS assay for identifying genotoxic compounds that show differential cytotoxicity against isogenic chicken DT40 cell lines with known DNA damage response pathways - wild type cell line (AID 743012); note: nearly all actives have a fitted effect of over 60% in size
Summary of the method: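 Viability of DNA repair-proficient chicken DT40 cells was assessed by CellTiter-Glo luminescence following 40 h compound exposure at 37 C/5% CO2.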

[11] = qHTS assay for identifying genotoxic compounds that show differential cytotoxicity against isogenic chicken DT40 cell lines with known DNA damage response pathways - Rev3 mutant cell line (AID 743014); note: nearly all actives have a fitted effect of over 55% in size; note: potency is the fitted concentration of half-maximal effect
[12] = qHTS assay for identifying genotoxic compounds that show differential cytotoxicity against isogenic chicken DT40 cell lines with known DNA damage response pathways - Rad54/Ku70 mutant cell line (AID 743015); note: nearly all actives have a fitted effect of over 60% in size; note: potency is the fitted concentration of half-maximal effect
[13] = qHTS assay to identify small molecule antagonists of the androgen receptor (AR) signaling pathway - cell viability counter screen (AID 743033; note: nearly all actives have a fitted effect of over 45% in size)
[14] = target: Androgen receptor (Homo sapiens) (UniProt P10275); test: qHTS assay to identify small molecule antagonists of the androgen receptor (AR) signaling pathway (AID 743035; active = well fitted inhibition curve with a large enough effect in the signal ratio in the repeat runs, not every such curve was filed as active; the % refers to the signal ratio)
Summary of the method: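 Reporter HEK293 cells were exposed to compounds and R1881 overnight (16 h, 37C); beta-lactamase activity was then quantified by FRET fluorescence.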

[15] = target: Androgen receptor (Homo sapiens) (UniProt P10275); test: qHTS assay to identify small molecule agonists of the androgen receptor (AR) signaling pathway (AID 743036; active = well fitted activation curve with a large enough effect in the signal ratio in the repeat runs, with a control signal flat, not every such curve was filed as active; the % refers to the signal ratio)
Summary of the method: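 Following a 4 h settling period, AR-UAS-bla HEK293 cells were dosed with compounds for 16 h at 37C. A 2 h room-temperature incubation with LiveBLAzer B/G FRET substrate preceded the fluorescence measurement.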

[16] = target: Androgen receptor (Homo sapiens) (UniProt P10275); test: qHTS assay to identify small molecule agonists of the androgen receptor (AR) signaling pathway using the MDA cell line (AID 743040; note: nearly all actives have a fitted effect of over 20% in size)
Summary of the method: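 Stable MMTV-luciferase reporter in MDA-kb2 cells; note the promoter carries GR as well as AR response elements. 16 h compound treatment, 37C, 0% CO2; ONE-Glo luminescence endpoint.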

[17] = qHTS assay to identify small molecule antagonists of the androgen receptor (AR) signaling pathway using the MDA cell line - cell viability counter screen (AID 743041; note: nearly all actives have a fitted effect of over 45% in size)
Summary of the method: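 Using the breast carcinoma line MDA-kb2 AR-luc, test chemicals were co-incubated with R1881 for 16 h; CellTiter-Fluor reagent, added at 15.5 h, provided a fluorescence measure of live cells.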

[18] = target: Androgen receptor (Homo sapiens) (UniProt P10275); test: qHTS assay to identify small molecule antagonists of the androgen receptor (AR) signaling pathway using the MDA cell line (AID 743042; note: nearly all actives have a fitted effect of over 55% in size)
Summary of the method: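 Antagonist mode: compounds plus R1881 agonist added to MDA-kb2 AR-luc cells, incubated 16 h at 37C. Luciferase reporter luminescence quantified, with multiplexed CellTiter-Fluor readout for cell viability.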

[19] = target: Glucocorticoid receptor (Homo sapiens) (UniProt P04150); test: qHTS assay to identify small molecule agonists of the glucocorticoid receptor (GR) signaling pathway (AID 720691; active = well fitted activation curve with a large enough effect in the signal ratio in the repeat runs, not every such curve was filed as active; the % refers to the signal ratio)
Summary of the method: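 Compounds in DMSO, alongside positive controls, were added to GR-bla HeLa reporter cells and incubated 18 h at 37 C; GRE-driven beta-lactamase was detected by fluorescence after 2 h with FRET substrate at room temperature.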
% is set by controls: 0 for no effect and ±100 for the full control effect.

Sequence of Glucocorticoid receptor (Homo sapiens) (P04150 whole entry, looked up): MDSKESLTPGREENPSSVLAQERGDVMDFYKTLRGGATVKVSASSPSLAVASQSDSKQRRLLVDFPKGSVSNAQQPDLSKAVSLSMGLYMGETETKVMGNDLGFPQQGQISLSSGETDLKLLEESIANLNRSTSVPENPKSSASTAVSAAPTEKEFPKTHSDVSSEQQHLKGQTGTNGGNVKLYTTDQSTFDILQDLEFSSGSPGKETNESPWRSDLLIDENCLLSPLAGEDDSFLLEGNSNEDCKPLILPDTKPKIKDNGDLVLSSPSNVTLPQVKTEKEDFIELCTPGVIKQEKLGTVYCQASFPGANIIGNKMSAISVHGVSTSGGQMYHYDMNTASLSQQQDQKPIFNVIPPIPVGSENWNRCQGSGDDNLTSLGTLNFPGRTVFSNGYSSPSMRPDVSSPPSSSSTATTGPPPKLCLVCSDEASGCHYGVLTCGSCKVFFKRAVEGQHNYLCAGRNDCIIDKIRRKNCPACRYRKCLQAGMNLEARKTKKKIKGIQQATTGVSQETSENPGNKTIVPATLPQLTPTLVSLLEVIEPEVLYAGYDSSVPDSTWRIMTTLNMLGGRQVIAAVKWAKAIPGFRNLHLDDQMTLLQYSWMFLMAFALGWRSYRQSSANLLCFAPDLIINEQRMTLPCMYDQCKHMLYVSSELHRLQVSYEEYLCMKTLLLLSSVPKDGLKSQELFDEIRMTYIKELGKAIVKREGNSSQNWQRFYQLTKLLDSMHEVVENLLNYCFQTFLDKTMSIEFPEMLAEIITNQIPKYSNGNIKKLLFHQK
Sequence of Androgen receptor (Homo sapiens) (P10275 whole entry, looked up): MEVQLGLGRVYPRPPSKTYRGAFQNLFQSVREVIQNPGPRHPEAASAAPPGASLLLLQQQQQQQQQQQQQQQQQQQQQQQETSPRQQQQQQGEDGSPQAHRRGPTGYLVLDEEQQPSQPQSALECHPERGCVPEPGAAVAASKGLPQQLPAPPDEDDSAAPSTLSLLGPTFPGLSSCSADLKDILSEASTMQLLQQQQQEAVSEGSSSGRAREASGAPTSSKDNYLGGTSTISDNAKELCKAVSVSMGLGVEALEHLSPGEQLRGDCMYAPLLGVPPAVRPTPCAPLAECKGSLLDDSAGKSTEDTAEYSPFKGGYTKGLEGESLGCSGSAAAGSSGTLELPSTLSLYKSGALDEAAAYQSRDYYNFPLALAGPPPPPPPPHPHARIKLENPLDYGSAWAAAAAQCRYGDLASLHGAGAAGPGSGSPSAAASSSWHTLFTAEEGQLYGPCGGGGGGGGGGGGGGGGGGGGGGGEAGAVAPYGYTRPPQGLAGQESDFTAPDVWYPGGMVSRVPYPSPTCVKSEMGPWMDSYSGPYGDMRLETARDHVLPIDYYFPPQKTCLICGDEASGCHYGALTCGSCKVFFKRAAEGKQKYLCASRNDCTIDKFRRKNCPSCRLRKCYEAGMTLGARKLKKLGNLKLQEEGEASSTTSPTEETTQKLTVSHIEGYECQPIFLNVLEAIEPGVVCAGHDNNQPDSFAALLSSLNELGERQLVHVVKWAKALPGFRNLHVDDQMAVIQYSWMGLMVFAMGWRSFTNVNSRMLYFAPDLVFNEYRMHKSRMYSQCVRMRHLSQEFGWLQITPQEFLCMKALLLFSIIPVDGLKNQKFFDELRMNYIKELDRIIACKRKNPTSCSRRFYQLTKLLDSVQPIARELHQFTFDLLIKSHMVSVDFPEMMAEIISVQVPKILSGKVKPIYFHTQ

COCCOCCOCCOCCO
inactive: outcome [1] | outcome [2] | outcome [3] | outcome [4] | outcome [5] | outcome [6] | outcome [7] | outcome [8] | outcome [9] | Potency [10] | Potency [11] | Potency [12] | Potency [13] | Potency [14] | outcome [15] | outcome [16] | Potency [17] | Potency [18]

CC[C@H](C)C(=O)O[C@H]1C[C@H](O)C=C2C=C[C@H](C)[C@H](CC[C@@H](O)C[C@@H](O)CC(=O)O)[C@H]21
inactive: outcome [1] | outcome [2] | outcome [3] | outcome [4] | outcome [5] | outcome [6] | outcome [7] | outcome [8] | Potency [19] | Potency [10] | Potency [13] | Potency [17]

O=C1CCCC(=O)O1
inactive: outcome [1] | outcome [2] | outcome [3] | outcome [4] | outcome [5] | outcome [6] | outcome [7] | outcome [8] | outcome [9] | Potency [10] | Potency [11] | Potency [12] | Potency [13] | Potency [17]

C=C1CC/C=C(\C)CC[C@@H]2[C@@H]1CC2(C)C
inactive: outcome [1] | outcome [2] | outcome [3] | outcome [4] | outcome [5] | outcome [6] | outcome [7] | outcome [8] | outcome [9] | Potency [10] | Potency [12] | Potency [13] | Potency [17]

O=C(/N=N/C(=O)OCc1ccccc1)OCc1ccccc1
active: Potency [12] 61.1 µM
inactive: outcome [1] | outcome [2] | outcome [3] | outcome [4] | outcome [5] | outcome [6] | outcome [7] | outcome [8] | outcome [9] | Potency [13] | Potency [17]

CC(C)CC(C)CC(C)CC(C)COC(=O)c1ccccc1C(=O)OCC(C)CC(C)CC(C)CC(C)C (configuration not stated)
inactive: outcome [1] | outcome [2] | outcome [3] | outcome [4] | outcome [5] | outcome [6] | outcome [7] | outcome [8] | outcome [9] | Potency [10] | Potency [13] | Potency [17]
active: Potency [11] 25.3 µM

CCOC(=O)c1ncn2c1CN(C)C(=O)c1cc(F)ccc1-2
inactive: outcome [1] | outcome [2] | outcome [3] | outcome [4] | outcome [5] | outcome [6] | outcome [7] | outcome [8] | outcome [9] | Potency [10] | Potency [11] | Potency [12] | Potency [13] | Potency [14] | outcome [15] | outcome [16] | Potency [17] | Potency [18]

CCCCOC(=O)c1ccccc1
inactive: outcome [1] | outcome [2] | outcome [3] | outcome [4] | outcome [5] | outcome [6] | outcome [7] | outcome [8] | Potency [19] | Potency [10] | Potency [12] | Potency [13] | Potency [14] | outcome [16] | Potency [17] | Potency [18]

CCCCCCCCC(=O)Cl
inactive: outcome [1] | outcome [2] | outcome [3] | outcome [4] | outcome [5] | outcome [6] | outcome [7] | outcome [8] | outcome [9] | Potency [11] | Potency [12] | Potency [13] | Potency [17]

COc1nccnc1NS(=O)(=O)c1ccc(N)cc1
inactive: outcome [1] | outcome [2] | outcome [3] | outcome [4] | outcome [5] | outcome [6] | outcome [7] | outcome [8] | Potency [10] | Potency [11] | Potency [12] | Potency [13] | outcome [15] | outcome [16] | Potency [17] | Potency [18]

CC/C=C\CC1=C(C)CCC1=O
inactive: outcome [1] | outcome [2] | outcome [3] | outcome [4] | outcome [5] | outcome [6] | outcome [7] | outcome [8] | Potency [10] | Potency [11] | Potency [12] | Potency [13] | outcome [15] | outcome [16] | Potency [17]

COc1ccc(Br)c(C)c1
inactive: outcome [1] | outcome [2] | outcome [3] | outcome [4] | outcome [5] | outcome [6] | outcome [7] | outcome [8] | outcome [9] | Potency [10] | Potency [11] | Potency [12] | Potency [13] | Potency [17]

COC(=O)C1CC(=O)C(C(=O)OC)CC1=O (configuration not stated)
inactive: fluorescence, % of fluorescein [1] -0.0599% [at 3.72 µM] | fluorescence, % of fluorescent control [2] 1.67% [at 3.72 µM] | activity change [3] -0.0001% [at 3.72 µM] | fluorescence, % of fluorescent control [4] 0.0034% [at 3.72 µM] | fluorescence, % of Rose Bengal [5] 0.258% [at 3.72 µM] | fluorescence, % of fluorescent control [6] 2.39% [at 3.72 µM] | fluorescence, % of fluorescein control [7] -0.0181% [at 3.72 µM] | fluorescence, % of fluorescent control [8] 1.56% [at 3.72 µM] | viability change, negative = cytotoxic [9] -6.7% [at 7.04 µM] | activity change, negative = cytotoxicity [10] -1.23% [at 8.52 µM] | activity, negative = cytotoxicity [11] 6.72% [at 8.53 µM] | activity change, negative = cytotoxicity [12] -1.14% [at 8.55 µM] | activity change, negative = cytotoxicity [13] -11.9% [at 7.04 µM] | viability change, negative = cytotoxic [17] 6.75% [at 8.47 µM]

CC(C)C[C@H](NC(=O)CNC(=O)[C@H](Cc1ccc(O)cc1)NC(=O)[C@H](CO)NC(=O)[C@H](Cc1c[nH]c2ccccc12)NC(=O)[C@H](Cc1cnc[nH]1)NC(=O)[C@@H]1CCC(=O)N1)C(=O)N[C@@H](CCCN=C(N)N)C(=O)N1CCC[C@H]1C(=O)NCC(N)=O (stereo in doubt)
inactive: outcome [1] | outcome [2] | outcome [3] | outcome [4] | outcome [5] | outcome [6] | outcome [7] | outcome [8] | outcome [9] | Potency [10] | Potency [11] | Potency [12] | Potency [13] | Potency [17]
